Experimental data: PubChem BioAssay (NCI)
About 83,000 compounds went through this panel and 20% of them were active in at least one assay; those are over-represented in the sample as a whole.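 For each line, cells grew in 96-well plates with the test compound present at a single concentration for 48 hours.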 The source made the active and inactive calls. Rule for the calls: active = growth percent below 10; inactive = the rest.

Columns and labels:
Assay in all cases: NCI-60 one-dose screen, 48 h (100 = growth as untreated, 0 = no growth, -100 = all killed)
Settings in all cases: 10 µM unless noted
[1] = system: DU-145 prostate
[2] = system: K-562 leukemia
[3] = system: MALME-3M melanoma
[4] = system: MDA-MB-231 breast
[5] = system: RXF 393 renal
[6] = system: SF-268 CNS
[7] = system: SF-295 CNS
[8] = system: SF-539 CNS
[9] = system: UACC-257 melanoma
[10] = system: M14 melanoma
[11] = system: HCT-15 colon
[12] = system: HT29 colon
[13] = system: SNB-75 CNS
[14] = system: U251 CNS
[15] = system: PC-3 prostate
[16] = system: SK-MEL-5 melanoma
[17] = system: UACC-62 melanoma
[18] = system: LOX IMVI melanoma
[19] = system: SK-MEL-28 melanoma
[20] = system: SNB-19 CNS

| Compound | growth [1] | growth [2] | growth [3] | growth [4] | growth [5] | growth [6] | growth [7] | growth [8] | growth [9] | growth [10] | growth [11] | growth [12] | growth [13] | growth [14] | growth [15] | growth [16] | growth [17] | growth [18] | growth [19] | growth [20] |
| --- | --- | --- | --- | --- | --- | --- | --- | --- | --- | --- | --- | --- | --- | --- | --- | --- | --- | --- | --- | --- |
| COc1cc([C@@H]2c3cc4c(cc3C(OC3O[C@@H]5COC(C)O[C@H]5[C@H](O)[C@H]3O)C3COC(=O)[C@@H]32)OCO4)cc(OC)c1O (some centres not stated) | 15.9% (inactive) | 30.5% (inactive) | 40.2% (inactive) | 78.3% (inactive) | 28.9% (inactive) | 23.9% (inactive) | -10.4% (active) | -5.44% (active) | 51.2% (inactive) | 4.19% (active) | 73.1% (inactive) | 64.5% (inactive) | 31.2% (inactive) | 13.5% (inactive) | 63.3% (inactive) | 17.4% (inactive) | 33.7% (inactive) | 12% (inactive) | 61.4% (inactive) |  |
| CCCCCC/C=N/Nc1ccc([N+](=O)[O-])cn1 | 103% (inactive) | 96.7% (inactive) | 98.1% (inactive) | 98.7% (inactive) | 104% (inactive) | 103% (inactive) | 95.3% (inactive) | 93.7% (inactive) | 88.7% (inactive) | 90.4% (inactive) | 102% (inactive) | 81.5% (inactive) | 105% (inactive) | 110% (inactive) | 93.2% (inactive) | 113% (inactive) | 102% (inactive) | 83.2% (inactive) | 109% (inactive) |  |
| CN(C)c1ccc(/C=N/N=C(N)N)cc1 | 92.6% (inactive) | 40% (inactive) | 77% (inactive) | 75.8% (inactive) | 75.1% (inactive) | 87% (inactive) | 61.4% (inactive) | 90.9% (inactive) | 72.4% (inactive) | 51.2% (inactive) | 49% (inactive) | 26.4% (inactive) | 66.5% (inactive) | 60.2% (inactive) | 83.8% (inactive) | 47.3% (inactive) | 72.7% (inactive) | 70.5% (inactive) | 81.7% (inactive) |  |
| C=CCOc1ccc(/C(Cl)=N/N=C(\Cl)c2cc(OC)c(OC)c(OC)c2)cc1 | 70% (inactive) | 69.4% (inactive) | 90.9% (inactive) | 82.4% (inactive) | 58.7% (inactive) | 85.5% (inactive) | 87.9% (inactive) | 88.8% (inactive) | 53.3% (inactive) | 73.4% (inactive) | 67.3% (inactive) | 53.2% (inactive) | 104% (inactive) | 72.8% (inactive) | 65.1% (inactive) | 68.5% (inactive) | 64.5% (inactive) | 80.5% (inactive) | 88.1% (inactive) |  |
| COC(OC)C1(c2ccccc2)NC(=O)NC1=O (configuration not stated) | 120% (inactive) | 112% (inactive) | 112% (inactive) | 112% (inactive) | 116% (inactive) | 119% (inactive) | 121% (inactive) | 114% (inactive) | 104% (inactive) | 108% (inactive) | 110% (inactive) | 106% (inactive) | 94% (inactive) | 107% (inactive) |  | 115% (inactive) | 106% (inactive) | 109% (inactive) | 106% (inactive) | 106% (inactive) |
| C[C@H]1C=C(C[C@@H](O)CCCCCCCCCC[C@@H](O)[C@H]2CCC(=O)O2)C(=O)O1 | 112% (inactive) | 83.5% (inactive) | 122% (inactive) | 102% (inactive) | 100% (inactive) | 115% (inactive) | 109% (inactive) | 92.5% (inactive) | 102% (inactive) | 101% (inactive) | 108% (inactive) | 109% (inactive) | 115% (inactive) | 99.5% (inactive) | 89.4% (inactive) | 95.9% (inactive) | 92.2% (inactive) | 90.5% (inactive) | 124% (inactive) |  |
| COc1cc(/C=C/C(=O)c2ccc(Oc3ncnc4ccccc34)cc2)cc(OC)c1OC | 21.4% (inactive) | 12.1% (inactive) | 98.9% (inactive) | 86.5% (inactive) | 84.3% (inactive) | 81.1% (inactive) | 86.7% (inactive) | 63.6% (inactive) | 93.3% (inactive) | 73.8% (inactive) | 41.5% (inactive) | 79.7% (inactive) | 69.5% (inactive) | 60.3% (inactive) | 75.6% (inactive) | 81% (inactive) | 65.9% (inactive) | 40.4% (inactive) | 89.4% (inactive) |  |
| Nc1ncnc2c1c(-c1ccc(Oc3ccccc3)cc1)nn2C[C@@H]1SSC[C@H]1O | 33.4% (inactive) | 7.7% (active) | 7.28% (active) | 42.6% (inactive) | -9.3% (active) | 29.3% (inactive) | 24.2% (inactive) | 15.3% (inactive) | 36.8% (inactive) | -13.8% (active) | 70.4% (inactive) | 13.2% (inactive) | 2.29% (active) | 26.5% (inactive) |  | -59.6% (active) | -70.4% (active) | 10.7% (inactive) | 31.4% (inactive) | 40.6% (inactive) |
| ClC1c2ccccc2CCc2ccccc21 | 120% (inactive) | 109% (inactive) | 90.6% (inactive) | 104% (inactive) | 111% (inactive) | 99.3% (inactive) | 106% (inactive) | 95% (inactive) | 88.8% (inactive) | 99.2% (inactive) | 88.2% (inactive) | 74.1% (inactive) | 81.6% (inactive) | 96.6% (inactive) |  | 96.7% (inactive) | 98.5% (inactive) | 93.6% (inactive) | 112% (inactive) | 111% (inactive) |
| COc1ccc2c(c1)C(=O)/C(=C/c1cccc(OCC(=O)c3ccccc3)c1)O2 | 13.5% (inactive) | -98.3% (active) | 45.1% (inactive) | 67.3% (inactive) | -56.8% (active) | 36.2% (inactive) | 91.3% (inactive) | -14.7% (active) | 42.9% (inactive) | 49.8% (inactive) | 31.8% (inactive) | -15.7% (active) | -8.04% (active) | 41.5% (inactive) | -43.4% (active) | 50.2% (inactive) | 67% (inactive) | -5.01% (active) | -11.1% (active) |  |
| O=S(=O)(CCN1CCOCC1)Nc1cc(-c2ccc3ncnc(Nc4ccc(F)c(Cl)c4)c3c2)cnc1Cl | 15.6% (inactive) | 42.3% (inactive) | -23.1% (active) | -1.28% (active) | -19% (active) | 16.8% (inactive) | 2.93% (active) | -34.5% (active) | -3.1% (active) | 14.5% (inactive) | 16.2% (inactive) | 14.6% (inactive) | -20.7% (active) | 13.5% (inactive) | 13.4% (inactive) | -5.68% (active) | -16.4% (active) | 4.23% (active) | 2.15% (active) |  |
| COc1cc(CN(c2ccc(Cl)cc2)C2OC(=O)c3ccccc32)cc(OC)c1OC (configuration not stated) | 83.7% (inactive) | 15.8% (inactive) | 64.3% (inactive) | 67.1% (inactive) | 82.7% (inactive) | 67.8% (inactive) | 71.5% (inactive) | 60.2% (inactive) | 74.7% (inactive) | 34.8% (inactive) | 38.2% (inactive) | 17.9% (inactive) | 68.6% (inactive) | 36% (inactive) |  | 73% (inactive) | 45.6% (inactive) | 44.9% (inactive) | 67.3% (inactive) | 74.1% (inactive) |
| c1ccc2c(c1)Oc1cccnc1-n1nccc1-2 | 110% (inactive) | 104% (inactive) | 103% (inactive) | 93.5% (inactive) | 107% (inactive) | 102% (inactive) | 108% (inactive) | 106% (inactive) | 102% (inactive) | 101% (inactive) | 108% (inactive) | 99.7% (inactive) | 88.8% (inactive) | 100% (inactive) |  | 95.7% (inactive) | 84.7% (inactive) | 96.3% (inactive) | 102% (inactive) | 103% (inactive) |
